MITF inh = human MITF inhibition, primary screen. O75030. inhibition, % at 2.6 µM. AlphaScreen MITF homodimerization, bead proximity signal. hit rate 0.91% among 650,000; in the data active = inhibition above about 50%;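 note: 0% = vehicle wells with protein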
FBW7 activator = human FBW7 E3 ligase activation, primary screen. AlphaScreen FBW7–phospho-cyclin E peptide binding, activator screen. normalized activity (activation), % at 26.1 µM. hit rate 0.13% among 650,000; in the data active = normalized activity above about 1.9%;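 note: purified mutant Fbw7 with reduced substrate affinity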
GPR151 ag = human GPR151 activation; hit rate 1% among 650,000; activation, % at 11.2 µM; PathHunter beta-arrestin GPR151 cells, luminescence; Q8TDV0; in the data active = activation above about 4.9%;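 note: 0% = median of compound wells and 100% = cells with positive control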
Target sequence (Q8TDV0 whole entry, looked up): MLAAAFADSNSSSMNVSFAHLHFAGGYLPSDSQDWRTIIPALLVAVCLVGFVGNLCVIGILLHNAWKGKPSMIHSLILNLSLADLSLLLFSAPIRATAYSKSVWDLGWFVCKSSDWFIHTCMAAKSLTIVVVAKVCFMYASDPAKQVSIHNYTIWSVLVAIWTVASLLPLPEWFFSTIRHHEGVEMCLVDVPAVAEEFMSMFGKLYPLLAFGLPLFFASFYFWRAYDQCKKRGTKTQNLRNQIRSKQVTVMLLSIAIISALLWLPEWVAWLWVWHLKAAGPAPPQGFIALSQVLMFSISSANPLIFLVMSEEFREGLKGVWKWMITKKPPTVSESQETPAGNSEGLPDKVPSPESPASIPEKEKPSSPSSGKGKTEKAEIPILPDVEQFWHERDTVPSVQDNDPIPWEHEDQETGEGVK
TEAD-YAP block = TEAD-YAP interaction inhibition; HEK-TIYL cells, TEAD-Gal4/YAP UAS-luciferase luminescence; inhibition, % at 9.12 µM; hit rate 1.4% among 640,000; in the data active = inhibition above about 32%;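 note: 0% = median of test compound wells and 100% = reference inhibitor wells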
GPR151 conf act = human GPR151 activation, confirmation screen | shares compounds with GPR151 ag | GPR151 PathHunter beta-arrestin cells, luminescence, 90 min; % of EA-reagent control over plate median | activation, % at 11.2 µM | 6,700 tested, under 10 active | AID 1508609;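 active = mean percent activation across replicates above the confirmation screen cutoff of 4.91%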
GPR119 counter = counter-screen for GPR151 activators: effect on human GPR119 | shares compounds with GPR151 ag | activation, % at 11.2 µM | hit rate 0.3% among 6,700 | GPR119 PathHunter beta-arrestin cells, luminescence, 90 min; 0 = compound-well median, 100 = enzyme-acceptor control;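 active = mean percent activation in the counterscreen above 29.09%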;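 note: counterscreen on off-target GPR119 to flag nonselective hits from the GPR151 activator screen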
Starred values were filed as active, the others as inactive; · = not tested or not shown; ! = not confirmed by another sample. Rows were chosen to be rich in hits. Some 3.5% of all compounds tested hit in one or more screens of this group.

SMILES	MITF inh	FBW7 activator	GPR151 ag	TEAD-YAP block	GPR151 conf act	GPR119 counter
O=C(NCCN1CCOCC1)c1cccc(I)c1	11	0	1	-2	·	·
O=C(CSc1ccc(F)cc1)Nc1ccc(Cl)c(N2CCCS2(=O)=O)c1	-8	0	12*	-5	0	1
COc1ccc(OC)c(NC(=O)CC(C)S(=O)(=O)c2cc3c(cc2C)NC(=O)CO3)c1 (stereo not drawn)	-6	0	5.1*	-7	0	-2
Cc1cc(C)c(S(=O)(=O)NCCc2ccc(S(N)(=O)=O)cc2)c(C)c1	4	0	7.1*	12	1	11
COc1cccc(CN2CCN(C(=S)NCc3ccco3)CC2)c1	9	0	-1	3	·	·
COc1ccccc1-c1nc2s/c(=C\c3cccc([N+](=O)[O-])c3)c(=O)n2n1	2	0	7.8*	4	0	1
N#CC1=C(N)Oc2cc(N)ccc2C1c1cccnc1 (stereo not drawn)	-5	0	0	3	·	·
O=C(Nc1ccc([N+](=O)[O-])cc1C(=O)O)c1ccccc1	1	0	-4	-3	·	·
Cc1ccc2c(nc3s/c(=C\c4ccc(OCc5ccccc5F)cc4)c(=O)n32)c1C	6	0	0	1	·	·
COc1ccc(-c2noc(N3CCCC(C(=O)NC4CCCc5ccccc54)C3)n2)cc1 (stereo not drawn)	-3	0	5.6*	7	1	-2
O=C1c2ccc(Br)cc2C(=O)N1c1ccc([N+](=O)[O-])cc1Cl	4	0	-2	10	·	·
Cc1ccc(S(=O)(=O)N(C)CC(=O)N(Cc2ccccc2)Cc2ccccc2)cc1	6	0	-1	4	·	·
COCCNc1nc(-c2ccccc2F)nc2ccccc12	9	0	0	24	·	·
CCOc1ccc(NCC(=O)N/N=C/c2ccccc2O)cc1	10	0	5.4*	5	1	-16
Cc1n[nH]c(C)c1CCC(=O)N/N=C/c1ccc(Br)cc1	10	0	0	5	·	·
COc1ccccc1CNC1CCCN(c2nc(C)c3cc(F)ccc3n2)CC1 (stereo not drawn)	7	0	5.4*	-1	0	14
COc1cc(OC)c(/C=C2/NC(=O)N(Cc3ccc(F)cc3)C2=O)c(OC)c1	0	0	6.2*	-6	1	-2
Cc1cccc(NC(=O)c2ccc(N3CCN(c4ccccc4Cl)CC3)c([N+](=O)[O-])c2)c1	9	1	-1	-2	·	·
COc1ccc(-c2csc(NS(=O)(=O)CC34CCC(CC3=O)C4(C)C)n2)cc1 (stereo not drawn)	4	0	-1	-1	·	·
CC(=O)c1ccc(-c2ccc(NCCc3ccncc3)nc2)cc1	9	0	0	-1	·	·
OCC1CCN(C2CCCN(Cc3ccccc3C(F)(F)F)C2)CC1 (stereo not drawn)	-1	0	-2	-4	·	·
CC(C)C[C@@H]1NC(=O)[C@@H]2C[C@H](NC(=O)Nc3cccc(C(F)(F)F)c3)CN2C1=O	-24	0	12*	-12	-1	1
O=C(COc1ccc2ccccc2c1)NNC(=O)c1ccc(Cl)cc1	4	0	0	-4	·	·
CCCCC[C@H](O)/C=C/[C@H]1C=CC(=O)[C@@H]1CCCCCCC(=O)O	-12	·	3	·	·	·
CCCCSc1nc2sc3c(c2c(=O)n1CC)CCc1ccccc1-3	0	0	0	7	·	·
SMILES	MITF inh	FBW7 activator	GPR151 ag	TEAD-YAP block	GPR151 conf act	GPR119 counter
O=C(Nc1cc(C(F)(F)F)ccc1N1CCOCC1)c1cc([N+](=O)[O-])ccc1Cl	8	0	5.6*	81*	0	-7
C=CCn1cnc2c(nnn2-c2ccc(OC)c(OC)c2)c1=O	-15	0	7.9*	4	1	8
COc1ccc(OCC(=O)Nc2ccc(-c3cc4ccccc4oc3=O)c(C)c2)cc1	4	0	-1	15	·	·
Cc1c(C(=O)N(C)Cc2ccccc2)sc2ncn(CC(=O)Nc3ccc(C(C)C)cc3)c(=O)c12	-2	0	0	8	·	·
O=C(NCc1ccccc1Br)c1ccco1	7	0	6.1*	-3	-1	-10
COc1ccccc1C(=O)NC(=S)Nc1ccc2[nH]c(=O)[nH]c2c1	-10	0	-1	-47	·	·
CCOC(=O)C1=C(CC)NC2=C(C(=O)CC(C)(C)C2)C1c1cccnc1 (stereo not drawn)	0	0	0	0	·	·
Cc1ccc(NC(=O)C(Cl)Cl)cc1[N+](=O)[O-]	-15	0	0	15	·	·
O=C1c2ccc([N+](=O)[O-])cc2C(=O)N1c1c[nH]c(=O)[nH]c1=O	1	-2	5.1*	9	0	1
CCCCC(=O)NC(=S)NNC(=O)COc1ccc(OC)cc1	4	0	-1	-5	·	·
Cc1ccc(Sc2ccc3noc4c3c2C(=O)c2ccccc2-4)cc1	9	0	11*	1	-1	-14
CCOc1ccccc1-n1c(N)c(C(=O)OC)sc1=S	7	0	0	12	·	·
O=C(CCc1nc2cccnc2n1Cc1cccs1)NCCc1cccs1	-1	0	0	-17	·	·
COc1cc2nc(=S)n3[nH]c(CCn4c(C)nc5ccccc54)nc3c2cc1OC	7	0	5.5*	-2	0	-2
Cc1cnc(-c2csc3ccccc23)nc1Nc1ccc(N2CCOCC2)cc1	14	1	5.0*	-14	-1	-9
CS(=O)(=O)Nc1ccc(C(=O)Nc2ccc3ccccc3c2)cc1	1	0	-3	-35	·	·
COc1ccc(C(=O)/C=C/Nc2cccc(C)c2)cc1	-6	0	-4	-12	·	·
OCc1ccccc1NC(=S)Nc1cccnc1	12	0	5.8*	0	-1	-10
Cc1ccc(/C=N/NC(=O)c2nc3nc(C)cc(C)n3n2)cc1	-7	0	-1	-14	·	·
NC(=O)NCCCC(=O)OCC(=O)c1ccc(Br)s1	-12	0	2	-2	·	·
Cc1ccc(-c2c(N3CC(=O)N(CCc4ccccc4)C(=O)C3)c(=O)c2=O)cc1	-4	0	6.5*	-15	0	4
N#C/C=C(\c1ccc(F)cc1)N1CCOCC1	-14	0	8.4*	3	-1	-4
O=C(c1ccncc1)N(Cc1cc2cc3c(cc2nc1Cl)OCO3)C1CCCC1	-7	0	-1	-1	·	·
Cc1ccc(NC(=O)c2cnn(-c3ccccc3)c2NC(=O)c2ccc(Cl)cc2)cc1	2	0	5.6*	-14	0	9
Cc1cc(NCc2ccccc2)nc(-c2ccc3[nH]ccc3c2)n1	18	0	0	3	·	·

Screening results from PubChem BioAssay.
